# The list is not random: actives were taken first. Their share in the collection is about 1.8%.
# GSIS activator – GLuc luminescence reporter in INS-1E cells, primary screen for activators of glucose-dependent secretion of insulin. INS-1E GLuc reporter insulin secretion, 2-3 h. activation, % at 16.6 µM. AID 743287, 2014. 370,000 tested, 0.61% active;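 active = lowest replicate activation of at least 40%, so every replicate reaches that level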;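 note: 0% = median of neutral control wells and 100% = median of IBMX positive control wells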
# CFTR F508del cor – F508del CFTR correction, initial screen, CFBE line, single point; CFBE cells, YFP halide quenching; stimulated with forskolin plus potentiator P3; % fluorescence drop versus neutral controls; activity (quench increase), % at 7.58 µM; 350,000 tested, 0.36% active; AID 720511, 2013;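 active = mean added fluorescence quench of at least 8% versus neutral control, with both replicates also reaching 8%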;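 note: cells transiently co-express mutant CFTR-F508del with the halide-sensitive YFP; corrector assay measuring rescue of mutant channel to the surface after 24 h compound exposure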
# LGR2 antag – inhibitors of bursicon-induced LGR2 CRE-luciferase signal, primary screen, cell-based, HEK293, CRE-luciferase reporter, bursicon stimulation. Drosophila bursicon receptor LGR2 (rickets). bursicon-stimulated, 4 h. inhibition, % at 9.99 µM. 380,000 tested, 0.35% active;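 active = drop in luminescence signal, shown as inhibition above about 50% in the replicate tests, limit read from the data, passing the limit was not always enough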;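 note: agonist challenge used bursicon conditioned medium at about half maximal strength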
# RAD54 inh – inhibitors of human RAD54 branch migration, primary screen, biochemical, fluorescence, single point | RAD54 Holliday junction branch migration, FAM/BHQ fluorescence | inhibition, % at 10.4 µM | 360,000 tested, 0.14% active;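 active = mean normalized replicate activity at least 40 and at least half of replicates scoring 40 or more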;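 note: 0% = median of neutral control wells and 100% = median of positive control wells; inhibitors cause a drop in the FAM fluorescence signal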
# Target sequence (Q92698 whole entry, looked up): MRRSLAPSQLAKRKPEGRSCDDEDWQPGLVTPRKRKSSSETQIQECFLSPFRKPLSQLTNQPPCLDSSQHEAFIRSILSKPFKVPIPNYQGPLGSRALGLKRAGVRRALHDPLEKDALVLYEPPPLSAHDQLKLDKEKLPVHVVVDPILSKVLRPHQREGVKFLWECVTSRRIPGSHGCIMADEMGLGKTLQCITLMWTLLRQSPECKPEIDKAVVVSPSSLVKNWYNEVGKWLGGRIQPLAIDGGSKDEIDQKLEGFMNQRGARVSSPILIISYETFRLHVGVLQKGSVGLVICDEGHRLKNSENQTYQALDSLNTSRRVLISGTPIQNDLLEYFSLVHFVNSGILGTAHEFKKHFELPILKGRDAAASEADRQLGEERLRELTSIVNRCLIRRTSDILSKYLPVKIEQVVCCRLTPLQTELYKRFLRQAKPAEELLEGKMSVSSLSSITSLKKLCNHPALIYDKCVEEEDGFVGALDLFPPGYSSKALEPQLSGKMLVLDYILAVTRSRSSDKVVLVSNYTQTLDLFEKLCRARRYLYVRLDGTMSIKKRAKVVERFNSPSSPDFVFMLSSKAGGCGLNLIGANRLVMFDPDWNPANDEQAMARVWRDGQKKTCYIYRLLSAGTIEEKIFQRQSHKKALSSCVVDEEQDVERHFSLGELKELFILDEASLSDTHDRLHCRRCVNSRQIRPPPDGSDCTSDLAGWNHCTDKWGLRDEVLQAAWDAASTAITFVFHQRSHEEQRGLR
# RAD52 anneal inh – RAD52 DNA annealing inhibitors, primary screen, biochemical, FRET, single point, set 2; inhibition, % at 18.7 µM; AID 651710, 2012; recombinant RAD52 DNA annealing, FRET fluorescence; DNA repair protein RAD52 homolog (Homo sapiens), P43351; 360,000 tested, 0.46% active;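 active = every replicate showing at least 50% inhibition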
# EWS-Fli inh – EWS/Fli-driven NR0B1 reporter inhibitors, primary screen, A673 cells, NR0B1 luciferase, luminescence, MLPCN library. 350,000 tested, 0.67% active. viability-normalised. inhibition, % at 12.6 µM;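 active = mean inhibition of at least 50% after viability correction, with every replicate also passing that limit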;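 note: firefly luciferase signal divided by Alamar Blue viability fluorescence both relative to DMSO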
# DNA binder FP – DNA-binding compounds via dye displacement, dose response, artefact control for RAD52 inhibitor project, biochemical, fluorescence polarization, cherry-pick; shares compounds with RAD52 anneal inh; AID 652128, 2013; Salmon sperm DNA/acridine orange FP displacement; 1,000 tested, 8% active; AC50, µM;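 active = fitted half-maximal concentration for signal loss at or below twice the highest dose tested, in every separate run, actives reach about 64 µM in these data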
# An asterisk follows results filed as active; i = inactive; ? = inconclusive; . = no result given; ! = a repeat was not active.
SMILES,GSIS activator,CFTR F508del cor,LGR2 antag,RAD54 inh,RAD52 anneal inh,EWS-Fli inh,DNA binder FP
CCC(=O)Nc1ccc2c(c1)OC[C@H](C)N(Cc1nccs1)C[C@@H](C)[C@H](OC)CN(C)C2=O,6.3,0.6,10.3,-7.9,-9.0,3.5,.
CN1c2ccc(-c3ccc(C#N)cc3)cc2[C@@H]2[C@@H](CCN2S(=O)(=O)c2cccc(F)c2)[C@H]1CO,2.7,1.8,12.8,10.8,30.5,9.4,.
COc1ccccc1N(Cc1ccccc1)S(=O)(=O)c1cccc(C(=O)NC2CC(C)(C)NC(C)(C)C2)c1,-5.4,1.8,23.0,.,57.5*,19.9,i
CCOc1cc(/C=C/c2cc(C(=O)O)c3ccccc3n2)ccc1O,8.5,.,14.2,5.6,.,.,.
Cn1c(N=Nc2ccc(N3CCOCC3)cc2)[n+](C)c2ccccc21,3.7,0.5,-35.0,92.4*,103.4*,-25.6,11.3µM*
C=C1C(=O)O[C@H]2[C@@H]1CC/C(CO)=C\CC[C@@]1(C)O[C@@H]21,.,-6.6,.,.,-0.8,10.6,.
Nc1cc[n+](CC(=O)Nc2ccccc2)cc1,6.8,.,-9.0,.,-0.7,0.1,.
COc1cc(-c2cnc3c(NC=O)cc(-c4ccc(N5CCN(C)CC5)cc4)cn23)cc(OC)c1OC,0.2,-0.1,-20.5,21.9,70.0*,-27.4,i
CCN(CC)S(=O)(=O)c1ccc(N/N=C/c2cc(OC)c(OC)cc2OC)nc1,-4.8,.,-0.8,-7.0,.,.,.
CCn1c2ccccc2c2nnc(SCC(=O)NCc3cccs3)nc21,.,.,.,1.7,.,.,.
CCOC(=O)c1ccc(NC(=O)Oc2cc(C)c(Cl)cc2C(C)C)cc1,-10.2,3.5,-9.7,-3.3,-12.1,3.1,.
CCOc1ccc2nc(N(CCCN(C)C)C(=O)c3ccc(S(=O)(=O)N4CCc5ccccc5C4)cc3)sc2c1,-37.3,-1.4,21.3,-2.5,59.1*,.,i
CCN(CC)CCNC(=O)c1cc2c(-c3cccc(OC)c3)nn(C)c2s1,20.0,2.7,8.7,.,68.5*,3.3,i
COc1ccccc1C1=NOC(Cn2c(NCC3CCCO3)nc3c2c(=O)n(C)c(=O)n3C)C1 (stereo not drawn),11.1,1.7,6.2,-3.5,-6.9,0.9,.
CCN1CCN(CCNC(=O)c2ccc(/C=C3/Sc4ccccc4N(Cc4ccccc4C)C3=O)cc2)CC1,26.5,-6.3,47.6,1.1,54.7*,14.2,i
NCCCC[C@@H]1NC(=O)c2cc([N+](=O)[O-])cc(F)c2NCCCC[C@@H](C(N)=O)NC(=O)[C@H](CCC(N)=O)NC1=O,9.1,-1.3,-15.8,21.7,80.4*,-2.8,i
COc1cc(/C=N/N2C(=O)C3C4C=CC(CC4)C3C2=O)ccc1O (stereo not drawn),4.7,-2.0,-3.8,.,-17.8,1.7,.
CCOC(=O)c1c(C)n(-c2ccc(C)cc2)c2ccc(OCC(O)CNCCCO)cc12 (stereo not drawn),23.9,-6.4,?,.,82.5*,30.6,i
Cc1ccc2sc(N(CCCN(C)C)C(=O)c3ccc(S(=O)(=O)N(C)Cc4ccccc4)cc3)nc2c1C,34.8,-7.8,17.1,-5.0,59.6*,27.0,i
CCN(Cc1ccccc1)S(=O)(=O)c1ccc(C(=O)N(CCCN(C)C)c2nc3cc(C)cc(C)c3s2)cc1,-16.3,-0.8,11.3,-2.6,-13.2,12.5,i
NC1(N2SC(S)=C3CCCC=C32)CCCCC1,6.6,-3.1,2.8,.,85.6*,-5.5,i
CCNC1(C(N)=O)CCN(Cc2ccccc2)CC1,7.6,-0.4,-9.3,-0.5,-11.3,-6.2,.
Cc1nn2c(-c3ccccc3)ccnc2c1-c1ccccc1,.,.,.,-1.6,.,.,.
NC(=O)[C@@H]1CCCCNc2c(F)cc([N+](=O)[O-])cc2C(=O)N[C@@H](CCCN=C(N)N)C(=O)NCC(=O)N1,17.9,-2.3,11.6,9.5,61.4*,-0.5,i
CN(Cc1ccccc1)c1cc2c(c3c1ccn3C)C1CCC2C1 (stereo not drawn),-3.6,-3.1,-26.9,-13.4,58.2*,-23.1,i
SMILES,GSIS activator,CFTR F508del cor,LGR2 antag,RAD54 inh,RAD52 anneal inh,EWS-Fli inh,DNA binder FP
CCN1CCN(Cc2c(C(=O)N/N=C(\C)c3ccc(Cl)cc3)nnn2-c2nonc2N)CC1,8.6,2.0,-9.4,15.5,94.0*,0.4,i
O=C(/C=C\Nc1ccc2c(c1)OCO2)c1cccs1,13.1,-3.6,-67.8,-4.4,-16.0,31.9,.
CCCCOc1cc(C(=O)OCCN(CC)CC)ccc1N,.,-3.1,-5.1,8.7,84.8*!,7.9,i
COc1cc2c3c(cccc3c1)C(=O)N(CCN1CCCC1)C2=O,.,4.0,.,105.5*,71.1*,6.0,31.2µM*
CCOc1ccc(C(C)NC(=O)Cc2ccccc2F)cc1OCC (stereo not drawn),22.0,4.0,-0.2,.,-4.8,15.6,.
Cc1c(C)n(C)c2ccc(C(=O)NCCCN3CCN(C)CC3)cc12,-9.6,1.4,3.6,9.7,74.2*,-8.5,i
O=S(=O)(Nc1ccc(Cc2ccncc2)cc1)c1cccs1,-5.7,-4.3,5.2,-11.0,-7.3,8.7,.
COc1ccccc1/C=N/NC(=O)c1cccc(OC(F)(F)C(F)F)c1,-12.9,.,-24.3,.,-13.6,-4.4,.
CC1=C(c2ccccc2)[N+](=O)C2(CCCCC2)N1[O-],-4.0,0.4,12.5,-5.6,-9.5,3.8,.
CCC(CC)C(=O)Nc1cccc(C(=O)Nc2ccc(OC)cc2[N+](=O)[O-])c1,.,.,.,-2.7,.,.,.
CN(C)CCCNc1nc2cc(-c3cnn(C)c3)sc2c(=O)n1C,9.6,1.9,9.5,35.4,59.3*,4.1,i
CCN(C)c1cc2c(c3c1ccn3C)C1CCC2C1 (stereo not drawn),.,-0.1,.,9.3,69.8*,-5.3,i
O=C(Nc1ccc(N2CCCC2)cc1)c1cccc(-c2cc3ccccc3oc2=O)c1,0.9,.,-7.0,2.0,58.3*,-19.1,i
CN1CCN(c2ccc(C(CC(N)=O)NC(=O)Cc3cccc4ccccc34)cc2[N+](=O)[O-])CC1 (stereo not drawn),28.7,-0.7,8.3,0.2,55.9*,-0.6,?
CCN(CC)CCNc1ncnc2c1sc1nc(N3CCCC3)c3c(c12)CC(C)(C)OC3,27.5,0.5,.,.,78.8*,10.4,i
Cc1ccc(SC2CCN(C(=O)C3CCC(=O)N(C4CC4)C3)CC2)cc1 (stereo not drawn),5.4,5.7,-18.8,-5.4,1.1,-21.3,.

# From PubChem
